# Screens (PubChem)
# Most compounds without a hit are left out; they make up all but 10% or so of the library.
# PNC inhibitor: inhibitors of perinucleolar compartment assembly; PC3M PTB-GFP, PNC prevalence imaging, 16 h; hits give low values; activity change (PNC), negative = inhibition, % at 10 µM; 140,000 compounds, 3.1% hits;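 active means readout at or below -70, meaning at least 70% loss of cells showing the perinucleolar compartment, a nuclear body marking cancer cells; inconclusive means readout between -30 and a set limit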;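 further: plate controls were DMSO wells for no effect and camptothecin positive control wells for full effect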
#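 Read-out is percentage of cells bearing a perinucleolar compartment, from automated 20x imaging of fixed, Hoechst-stained PC3M PTB-GFP cells. Cells were seeded 4 h, then exposed 16 h to compound (23 nl of library stock) in duplicate plates.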
# HPGD block: inhibitors of human 15-hydroxyprostaglandin dehydrogenase (HPGD). P15428. purified HPGD, NADH fluorescence kinetic, PGE2 substrate. Potency, µM, inactives show top-dose activity change, negative = inhibition, actives largely listed as inhibitors. 150,000 compounds, 4.3% hits; further: potency means the concentration at half of the fitted maximal effect
# Target sequence (P15428 whole entry, looked up): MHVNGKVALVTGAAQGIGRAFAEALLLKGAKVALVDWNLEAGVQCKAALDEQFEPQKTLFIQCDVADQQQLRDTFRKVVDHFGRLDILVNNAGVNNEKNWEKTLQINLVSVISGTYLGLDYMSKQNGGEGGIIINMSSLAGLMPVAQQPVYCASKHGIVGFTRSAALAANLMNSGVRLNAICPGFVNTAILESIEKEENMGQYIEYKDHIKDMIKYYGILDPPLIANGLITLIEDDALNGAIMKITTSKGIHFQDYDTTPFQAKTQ
#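 20 nM HPGD preincubated 15 min at room temperature with compound in 50 mM Tris-HCl pH 8, 0.01% Tween 20. Started with 1 mM NAD+ and 30 uM prostaglandin E2; NADH fluorescence (360/450 nm) read 5 times over 30-s intervals, last minus first.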
# Lamin A splicing: changes lamin A minigene splicing in HeLa cells | Potency, µM (highest dose often 46.1 µM), inactives show at the top dose ratio change, negative = inhibition, most hits filed as inhibitors | HeLa LMNA splicing GFP/RFP minigene ratio, 48 h | 200,000 compounds, 0.01% hits; active means well fitted inhibition curve with a large enough effect in the signal ratio, with a control signal flat, not every such curve was filed as active; inconclusive means small, poorly fitted or top-dose-only effect, or effect the other way, or a change in a side signal; the % refers to the signal ratio; further: potency means the concentration at half of the fitted maximal effect
#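 Read-out is the ratio of GFP to DsRed2 object intensity, acquired by 488 nm laser-scanning cytometry on HeLa lamin A-EGFP minigene reporter cells. Compound incubation 48 hrs at 37 °C in Opti-MEM with 2% FBS; DMSO 0.5% final.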
# ALDH1A1 block: ALDH1A1 (human) enzyme inhibition | Purified ALDH1A1, NADH fluorescence, propionaldehyde substrate | 220,000 compounds, 7.3% hits | Potency, µM (top dose mostly 75.3 µM), without a hit: at the highest dose activity, negative = inhibition, most hits filed as inhibitors | P00352;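 further: potency means the concentration at half of the fitted maximal effect; plate controls were no enzyme wells and a reference inhibitor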
# Target sequence (P00352 whole entry, looked up): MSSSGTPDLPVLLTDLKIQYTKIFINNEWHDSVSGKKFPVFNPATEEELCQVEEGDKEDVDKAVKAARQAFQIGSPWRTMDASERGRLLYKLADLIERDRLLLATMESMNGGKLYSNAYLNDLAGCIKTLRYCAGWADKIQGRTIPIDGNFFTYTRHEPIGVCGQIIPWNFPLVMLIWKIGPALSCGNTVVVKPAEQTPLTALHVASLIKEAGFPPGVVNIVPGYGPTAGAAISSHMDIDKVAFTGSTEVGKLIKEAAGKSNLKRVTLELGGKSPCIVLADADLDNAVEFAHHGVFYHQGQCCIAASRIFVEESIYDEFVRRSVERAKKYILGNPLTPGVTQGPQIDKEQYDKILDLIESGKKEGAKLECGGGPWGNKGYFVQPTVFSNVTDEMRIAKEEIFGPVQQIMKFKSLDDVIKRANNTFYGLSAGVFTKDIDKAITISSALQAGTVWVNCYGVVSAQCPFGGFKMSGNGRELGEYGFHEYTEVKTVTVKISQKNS
# Luc counter: Kinase-Glo luciferase inhibition (counter-screen) | 200,000 compounds, 0.28% hits | Kinase-Glo luciferase, ATP luminescence, 8 min | Potency, µM (top dose mostly 38.3 µM), for the others: at the highest dose activity change, negative = inhibition, usual class: inhibitors | Q27757 | AID 1379; active means well fitted inhibition curve with a large enough effect; inconclusive means small, poorly fitted or top-dose-only effect; further: potency means the concentration at half of the fitted maximal effect; nearly all actives have a fitted effect of over 60% in size
#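 Compounds were added to a substrate mix at pH 7.2 (50 mM imidazole, 10 uM ATP, within the enzyme's linear range), followed by Kinase-Glo detection reagent; luminescence was measured after 8 minutes at ambient temperature.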
# An asterisk follows results filed as active; ? = inconclusive; . = no result shown; ! = not confirmed by another sample; [ ] = remark or other dose. Unless noted, the call rests on the fitted dose curve; in most records, active means well fitted inhibition curve with a large enough effect (not every such curve was filed as active); inconclusive means small, poorly fitted or top-dose-only effect, or another doubt; inactive means no such curve, though single readings can be large or run the other way. Unless noted, on the % scale 0 is the no-effect control and ±100 the full control effect.
SMILES,PNC inhibitor,HPGD block,Lamin A splicing,ALDH1A1 block,Luc counter
CC12CN3CC(C)(CN(C1)C3c1cccnc1)C2=O (stereo not drawn),-2.6,0.7%,-3.7%,-1.6%,0.6%
CS/C(N)=C(C#N)/C(C#N)=C(\N)SC,.,?,.,7.08µM*,-5.6%[39.9 µM]
N#CC(C#N)=NNc1cccc(Cl)c1,.,-23.9%,.,6.7%,2.1%
COC(=O)N(c1ccccc1)P1(=S)OCCO1,?,8.91µM*,2.5%,3.98µM*,3.7%
COc1ccc(-n2c(C)nc3cc(C(=O)N4CCC5(CC4)OCCO5)ccc32)cc1,8.4,12.6µM*,-10.6%,?,-1.6%
O=C(Oc1ccccc1)N1CCC[C@@]2(CCN(Cc3nccs3)C2)C1,.,-5.1%,.,-4.0%,2.3%
COc1cc2c(cc1OC)-c1c(OC)c(OC)c(OC)c3ccnc(c13)C2=O,-101.5*,?,?,2.6%,-0.3%
COC(=O)C1(C)C=C2C(=C(C)C(=O)C2C)CN1 (stereo not drawn),.,-11.9%,.,?,-1.4%
CCCCC/C=C\C/C=C\C/C=C\C/C=C\CCCC(=O)OC(CO)CO,.,28.2µM*!,.,22.4µM*!,-0.9%[39.9 µM]
COC(=O)NC(=S)Nc1ccccc1NC(=S)NC(=O)OC,.,-14.7%,?,10µM*,-0.5%
COC(=O)CSC1=NP(=S)(SCC(=O)OC)N2CCCC2=C1C#N (stereo not drawn),-126.5*,-2.3%,7.0%,?,-3.7%
O=c1[nH]c(=O)n(CC2CCCO2)c(O)c1/C=C1\C=Nc2ccccc21 (stereo not drawn),?,-24.2%,-14.3%,14.1µM*,-0.8%
CCN1C(=O)NC(=O)/C(=C\c2ccc(N3CCOCC3)cc2OC)C1=O,2.8,?,11.2%,?,-13.1%
CCCC(C)C1(CC)C(=O)NC(=S)NC1=O (stereo not drawn),.,-4.3%,?,-1.7%,-2.0%[39.9 µM]
Cn1c(=O)cc(OCCCC(=O)N2CCC3(CC2)OCCO3)c2ccccc21,?,-26.8%,?,?,-4.7%
CC(C)Nc1ccc(Nc2ccccc2)cc1,.,-13.8%,1.41µM*,8.91µM*,.
O=C1NC(=O)C2(Cc3ccccc3N3CCCC32)C(=O)N1c1cccc(Cl)c1 (stereo not drawn),-7.0,-6.6%,0.2%,?,1.5%
N#CC(C#N)=Cc1ccc(-c2ccccc2F)o1,-3.0,-2.5%,-10.2%,8.91µM*,-4.4%
COc1ccc(NC(=O)N2CC3(CCN(C(=O)Oc4ccccc4)CC3)C2)cc1,.,?,.,?,-4.1%
O=C(OCC(=O)c1ccc([N+](=O)[O-])cc1)/C(=C/c1ccc(Cl)cc1)NC(=O)c1ccccc1,?,-15.3%,-1.1%,7.94µM*,0.0%
COc1ccc(C(=O)C23CN4CN(CN(C4)C2)C3)cc1,.,.,.,-4.5%,.
Cc1ccc(N)cc1[N+](=O)[O-],.,-8.2%,.,?,.
O=C1NC(=O)N(Cc2cccs2)C(=O)/C1=C/c1ccc(N2CCOCC2)cc1,.,.,-5.6%[46 µM],7.08µM*,7.3%
O=C(O)Cc1ccc([N+](=O)[O-])cc1[N+](=O)[O-],.,-2.9%,.,-5.7%[13.5 µM],-3.9%[7.66 µM]
FC(F)(F)c1ccccc1CN1CCN(Cc2ccccc2)CC1,10.0,-13.1%,10.4%,20µM*,-0.7%
SMILES,PNC inhibitor,HPGD block,Lamin A splicing,ALDH1A1 block,Luc counter
CCN(CC)C(=O)c1ccc(NC(=O)Cn2nc(C)c3ccccc3c2=O)cc1,?,10µM*,-8.4%,?,-2.4%
Oc1ccc(CCNCc2cc3c(cc2Br)OCO3)cc1,.,-22.6%,.,-0.5%[13.5 µM],-0.9%[7.66 µM]
CC1=C2C(=COC(C)C2C)C(=O)C(C(=O)O)=C1O (stereo not drawn),.,-5.3%,.,?,-2.5%
O=C1NC(=O)N(CCC2=CCCCC2)C(=O)/C1=C/c1ccc(O)cc1,-14.8,11.2µM*,-1.8%,0.794µM*,0.5%
COc1cc2c(cc1OC)[C@]13CC[N@+]4(C)CC5=CCO[C@H]6CC(=O)N2[C@@H]1C6[C@@H]5C[C@]34O (stereo partly drawn),.,-1.0%,.,16.1%[13.5 µM],-3.9%[7.66 µM]
O=C1NC(=O)N(c2ccccc2)C(=O)/C1=C\C=C\c1ccccc1,.,.,?,10µM*,.
C[C@@H]1O[C@@H](O[C@H]2C[C@@H](O)[C@]3(CO)[C@H]4[C@H](O)C[C@]5(C)[C@@H](C6=CC(=O)OC6)CC[C@]5(O)[C@@H]4CC[C@]3(O)C2)[C@H](O)[C@H](O)[C@H]1O,-114.6*,-10.0%,?,-5.6%,-2.0%
CN1CCN(c2ccc(C(N)=O)cc2[N+](=O)[O-])CC1,-1.5,0.4%,-9.3%,8.0%,-0.8%
CN(C)c1ccc(N=O)cc1,.,-14.5%,.,0.398µM*,.
CCOP(=S)(OCC)SCn1c(=O)oc2cc(Cl)ccc21,.,?,?,2.5%,-0.2%
CCN=C=NCCCN(C)C,.,-0.1%,.,-0.8%[13.5 µM],-3.9%[7.66 µM]
O=C(c1ccc2c(c1)ncn2-c1ccc(F)cc1F)N1CCC2(CC1)OCCO2,.,.,.,?,1.0%
C=CCN1C(=O)NC(=O)/C(=C/c2cccn2C)C1=O,-6.9,-22.9%,16.1%,4.1%,5.2%
O=C1C2CC=CCC2C(=O)N1SC(Cl)(Cl)Cl (stereo not drawn),.,7.08µM*,?,0.398µM*,.
Brc1c(NC2=NCCN2)ccc2nccnc12,-9.9,22.4µM*!,?,15.8µM*!,-0.9%
CCCCCCCCCc1ccc(O)cc1,.,-4.7%,?,100µM*,-3.3%
Cc1cc(C)cc(OP(=O)(Oc2cc(C)cc(C)c2)Oc2cc(C)cc(C)c2)c1,.,-13.6%,.,?,.
C=CCOC(=O)COc1cc(C)cc2oc(=O)c3c(c12)CCC3,-18.5,?,4.2%,?,13.4%
C=CCn1c(O)c(C(C)=Nc2ccc(C(=O)OCC)cc2)c(=O)[nH]c1=O,17.3,-28.4%,11.9%,31.6µM*,3.9%
O=C1NC(=O)C(=Cc2ccc(-c3cc(Cl)ccc3[N+](=O)[O-])o2)C(=O)N1,.,.,?,22.4µM*,-5.8%
Cc1cc(C=C2C(=O)N(C)C(=S)N(C)C2=O)c(C)n1C1CCCC1,58.4,-12.6%,-0.2%,22.4µM*,-4.3%
c1ccc(OP(Oc2ccccc2)Oc2ccccc2)cc1,.,-0.1%,.,-15.7%,.
Cc1cc(C=C2C(=O)NC(=O)NC2=O)c(C)n1-c1ccc2c(c1)OCO2,-19.7,-10.0%,-11.3%,?,-18.5%
Cc1cccc(C(=O)Nc2ccc(Cl)cc2C(=O)c2ccccc2)c1,?,-15.2%,-0.4%,-7.4%,-0.1%
CCCCN1C(=O)/C(=C\c2ccco2)C(=O)N(CCc2ccccc2)C1=O,25.2,31.6µM*,2.9%,3.3%,-1.7%
